Compound activity (PubChem)
The list is not random: actives were taken first. Their share in the collection is about 2.3%.
M1 ag = human M1 muscarinic receptor agonists, primary screen, Fluo-8 calcium fluorescence, CHO-K1 cells, HTS | CHO-K1 hM1, agonist mode; 0% DMSO, 100% acetylcholine EC100 | activation, % at 3 µM | 360,000 compounds, 0.33% hits | AID 588814, 2011;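 active = activation above the run's mean compound activation plus 3 SD, cut at about 16% in these data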;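 also: peak over basal fluorescence ratio within a 140 s kinetic read after compound addition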
Target sequence (P11229 whole entry, looked up): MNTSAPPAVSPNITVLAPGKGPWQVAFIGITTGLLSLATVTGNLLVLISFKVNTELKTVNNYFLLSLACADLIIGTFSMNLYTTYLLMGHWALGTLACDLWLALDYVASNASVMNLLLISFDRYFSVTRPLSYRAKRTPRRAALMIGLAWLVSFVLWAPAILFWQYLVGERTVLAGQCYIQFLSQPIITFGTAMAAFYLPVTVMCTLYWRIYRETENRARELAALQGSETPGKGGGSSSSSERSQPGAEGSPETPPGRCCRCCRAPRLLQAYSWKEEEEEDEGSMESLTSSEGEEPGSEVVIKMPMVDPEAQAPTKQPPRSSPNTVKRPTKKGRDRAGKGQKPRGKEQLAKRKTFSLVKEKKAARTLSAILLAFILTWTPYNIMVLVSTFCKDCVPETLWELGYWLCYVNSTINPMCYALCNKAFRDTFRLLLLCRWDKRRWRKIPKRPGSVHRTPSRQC
CHRM1 PAM = human M1 muscarinic receptor positive allosteric modulators, primary screen, CHO-K1 cells, Fluo-8 calcium fluorescence, 1536-well | Muscarinic acetylcholine receptor M1 (Homo sapiens), P11229 | CHO-K1 hM1, ACh EC20; 0% = ACh EC20, 100% = maximal ACh | activation, % at 3 µM | 360,000 compounds, 0.088% hits | AID 588819, 2011; in the data active = activation above about 19%, passing the limit was not always enough
CHO-K1 Ca antag = nonselective inhibitor or artifact in parental CHO-K1 cells. ATP-induced calcium, Fluo-8 fluorescence. inhibition, % at 3 µM. 360,000 compounds, 0.6% hits. AID 602250;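 active = inhibition above a per-plate cutoff, the plate's mean sample inhibition plus 3 SD, cut at about 24% in these data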
M1 antag = human M1 muscarinic receptor antagonists, primary screen, CHO-K1 cells, Fluo-8 calcium fluorescence, 1536-well; Muscarinic acetylcholine receptor M1 (Homo sapiens), P11229; inhibition, % at 3 µM; CHO-K1 hM1, ACh EC80 antagonist; AID 588852, 2011; 360,000 compounds, 1.3% hits;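 active = percent inhibition above its own plate's cutoff, namely the mean of that plate's compound wells plus 3 SD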;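 also: peak over basal fluorescence ratio during 140 s after agonist addition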
M1 PAM parental = nonselective calcium activators in parental CHO-K1 cells, primary screen, counter-screen for M1 PAM project, cell-based, Fluo-8 calcium fluorescence, full deck, 1536-well. ATP EC20; 0% at ATP EC20, 100% at ATP max. activation, % at 3 µM. 360,000 compounds, 0.02% hits. AID 602247, 2012;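 active = activation above the run cutoff, the mean activation of all test compounds plus 3 SD, cut at about 40% in these data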;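 also: peak over basal fluorescence ratio in a 140 s read after ATP addition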
CHO-K1 Ca ag = counter-screen for M1 agonists: effect in parental CHO-K1 cells; 360,000 compounds, 0.48% hits; Fluo-8 calcium fluorescence; scaled to maximal ATP response, vehicle zero; AID 602248, 2012; activation, % at 3 µM; in the data active = activation above about 15%;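 also: untransfected CHO-K1 host cells lacking M1 receptor as counterscreen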
Numbers stand for hits; 0 = inactive.

SMILES	M1 ag	CHRM1 PAM	CHO-K1 Ca antag	M1 antag	M1 PAM parental	CHO-K1 Ca ag
O=C(CC[C@H]1O[C@@H](n2cnc3c(NC(=O)c4ccccc4)ncnc32)[C@H](O)[C@@H]1O)NCC(F)(F)F	0	0	0	0	0	0
N#CC(c1ccc(Cl)cc1)c1ccc2c(C(F)(F)F)cc(C(F)(F)F)nc2n1 (configuration not stated)	0	0	23.7	0	0	0
C=CCn1c(-c2ccc(S(=O)(=O)N3CCOCC3)cc2)csc1=Nc1ccccc1	0	0	0	0	0	0
COc1cc(OC)c(NC(=O)CCNC(=O)Cn2cnc3ccccc3c2=O)cc1Cl	0	25.6	0	0	0	0
CCN(CC)CCNC(=O)CNC(=O)c1nn(-c2ccc(OC)cc2)c(=O)c2ccccc12	0	0	0	0	0	0
COc1ccc(C(=O)/C=C/c2ccc(N(C)C)cc2)c(OC)c1	69	0	45	53	0	82
Cc1ccc(Nc2nnc(SC(C)C(=O)NCC3CCCO3)s2)cc1 (configuration not stated)	0	0	0	0	0	0
O=C(c1cc(COc2cccc3cnccc23)on1)N1CCCC(CCCO)C1 (configuration not stated)	0	0	0	47.6	0	21.9
CCn1c(SCC(=O)Nc2ccc(N3CCOCC3)cc2)nnc1C1CC1	0	0	0	0	0	0
CC(=O)Nc1ccc(OCC(O)Cn2nc(C)c(Br)c2C)cc1 (configuration not stated)	0	0	0	0	0	0
COc1ccc(CCNC(=O)c2sc3ccccc3c2Cl)cc1OC	0	0	0	0	0	0
CN1CCN(C(=O)N(c2ccccc2)c2ccccc2)CC1	0	0	0	0	0	0
COc1cccc(C(O)c2nc(-c3cnn(C)c3)cs2)c1 (configuration not stated)	0	0	0	0	0	0
Cc1cc(C(O)c2ncc(-c3cccc4ccccc34)[nH]2)ccc1F (configuration not stated)	0	0	24	0	0	0
COc1cccc(CC2(CO)CCN(Cc3cnc(N4CCOCC4)s3)CC2)c1	0	0	0	0	0	0
O=C(Cc1cccc2ccccc12)N/N=C/c1ccncc1	0	0	0	0	0	26
COc1ccc(NS(=O)(=O)c2cccc(C(=O)NCCCN3CCOCC3)c2)cc1	0	0	0	0	0	0
CCc1ccc(N2CC(C(=O)Nc3ccc(S(=O)(=O)N4CCOCC4)cc3)CC2=O)cc1 (configuration not stated)	0	0	0	0	0	0
COc1ccc(C(C)(O)c2nc(-c3ccoc3)cs2)cc1 (configuration not stated)	0	0	0	0	0	0
COc1cccc(-c2cc(C(=O)N3CCN(c4ncccn4)CC3)c3ccccc3n2)c1	0	0	34	45	0	0
CCCN1C(=O)/C(=C/c2c(NCCCOCC)nc3c(C)cccn3c2=O)SC1=S	0	0	0	0	0	0
CN1CCN(c2ccc(NC(=S)NC(=O)c3cccc4c(Cl)cccc34)cc2)CC1	0	0	0	37	0	0
COC(=O)CSc1nc2c(c(=O)n(C)c(=O)n2C)n1CCCc1ccccc1	0	0	0	0	0	0
O=c1/c(=C/c2cccc3ccccc23)sc2ncnn12	0	0	27.5	0	0	0
C[C@H](CO)N1C[C@H](C)[C@@H](CN(C)Cc2ccc(Oc3ccccc3)cc2)Oc2c(NC(=O)c3ccncc3)cccc2C1=O	0	0	0	0	46	0
Cc1c(C(=O)NCc2ccc3c(c2)OCO3)oc2ccc(S(=O)(=O)N3CCCC3)cc12	0	0	0	0	0	0
O=C1COc2ccc(C(=O)CSc3nnc(NCc4ccccc4)s3)cc2N1	0	0	0	0	0	17
Cc1ccc(S(=O)(=O)NC(=O)C2(C)CCN2C(=O)C2CCCCC2)nc1 (configuration not stated)	0	0	28	0	0	0
O=C(Cc1ccccc1)Nc1nc(-c2ccc(F)c(F)c2)cs1	0	0	0	36.9	0	0
